Only some compounds are listed: those with a hit (about 3.4% of all), similar ones and a draw of the others.
PAFAH2 inh – PAFAH2 (human) inhibition; Q99487; recombinant PAFAH2, FP-rhodamine activity probe, fluorescence polarization; inhibition, % at 3.39 µM; hit rate 0.99% among 340,000; AID 492956;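 active means inhibition above the mean over all tested compounds plus 3 SD, cut at about 30% in these data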;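 further: inhibitors block probe labeling of enzyme so polarization drops; 0% = enzyme with DMSO and 100% = wells lacking PAFAH2 protein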
PAFAH1B2 inh – PAFAH1B2 (human) inhibition; P68402; recombinant PAFAH1B2, FP-rhodamine activity probe, fluorescence polarization; inhibition, % at 3.39 µM; hit rate 1.2% among 340,000;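 active means inhibition above the mean of all tested compounds plus 3 SD, cut at about 24% in these data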;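 further: 0% = enzyme with DMSO and 100% = wells lacking PAFAH1B2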
Target sequence (P68402 whole entry, looked up): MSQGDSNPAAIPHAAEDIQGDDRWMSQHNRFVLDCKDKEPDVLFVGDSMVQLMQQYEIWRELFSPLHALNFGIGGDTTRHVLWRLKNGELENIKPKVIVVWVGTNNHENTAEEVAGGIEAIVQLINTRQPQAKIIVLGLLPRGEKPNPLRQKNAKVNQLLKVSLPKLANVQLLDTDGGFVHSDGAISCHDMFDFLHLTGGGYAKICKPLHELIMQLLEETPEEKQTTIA
PP1 counter – blocks human PP1-alpha phosphatase, a PP5 counter-screen | P62136 | purified PP1alpha, OMFP fluorescence | inhibition, % at 6.7 µM | hit rate 0.9% among 320,000;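 active means inhibition above the mean inhibition of all tested compounds plus 3 SD, computed separately for each screening campaign, cut at about 15% in these data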
Target sequence (P62136 whole entry, looked up): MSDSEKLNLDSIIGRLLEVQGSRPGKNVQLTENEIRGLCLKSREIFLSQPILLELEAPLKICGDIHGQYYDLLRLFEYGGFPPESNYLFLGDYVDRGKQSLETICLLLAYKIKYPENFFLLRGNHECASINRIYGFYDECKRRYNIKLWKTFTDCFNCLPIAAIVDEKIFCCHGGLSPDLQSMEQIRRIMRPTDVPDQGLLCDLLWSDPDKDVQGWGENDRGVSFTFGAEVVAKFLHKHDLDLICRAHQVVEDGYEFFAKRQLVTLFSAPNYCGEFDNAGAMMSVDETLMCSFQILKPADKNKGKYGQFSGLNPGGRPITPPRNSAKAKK
PP5 inh – blocks human protein phosphatase 5 activity; P53041; purified PP5c, OMFP substrate fluorescence; inhibition, % at 6.7 µM; hit rate 0.18% among 320,000; AID 1987;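 active means inhibition above the campaign's mean inhibition across all tested compounds plus 3 SD, cut at about 9.5% in these data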;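 further: 0% = DMSO only and 100% = 100 µM cantharidin control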
pPAFAH inh – inhibitors of human plasma PAF acetylhydrolase (pPAFAH); inhibition, % at 3.39 µM; Q13093; recombinant pPAFAH, FP-rhodamine probe fluorescence polarization; hit rate 1.5% among 330,000;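 active means inhibition above the mean inhibition across the screen plus 3 SD, cut at about 25% in these data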;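 further: inhibitors block binding of the rhodamine activity-based probe so polarization drops; 0% = enzyme with DMSO and 100% = wells lacking pPAFAH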
PAFAH1B3 inh – PAFAH1B3 (human) inhibition | recombinant PAFAH1B3, FP-rhodamine probe, fluorescence polarization | inhibition, % at 3.39 µM | hit rate 0.28% among 340,000;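 active means inhibition above the screen-wide average of all tested compounds plus 3 SD, cut at about 25% in these data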;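 further: 0% = enzyme with DMSO only and 100% = wells lacking PAFAH1B3 protein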
Starred values were filed as active, the others as inactive; . = no result shown.

SMILES	PAFAH2 inh	PAFAH1B2 inh	PP1 counter	PP5 inh	pPAFAH inh	PAFAH1B3 inh
O=C1S/C(=C\C=C\c2ccco2)C(=O)N1c1ccccc1	6	-3	-3	-1	26*	-3
Cc1[nH]n(-c2ccccc2)c(=O)c1C(c1ccccc1[N+](=O)[O-])C(C#N)C#N (stereo not drawn)	13	2	0	1	12	6
Cc1cc(C)n(-c2nc(Nc3ccccc3)nc(-n3nc(C)cc3C)n2)n1	-1	0	-2	2	0	1
O=C(NCCCN1CCOCC1)C(=O)N/N=C/c1ccccc1Cl	-2	5	-5	-1	7	-7
O=C(O)c1ccccc1N1C(=O)C2C3c4ccccc4C(Br)(c4ccccc43)C2C1=O (stereo not drawn)	4	3	0	-3	1	7
CCCCOc1ccc(C2OC34CCCCC3C(C#N)(C#N)C2(C#N)C(=N)O4)cc1 (stereo not drawn)	42*	39*	-2	1	24	57*
CC(C)(C)OC(=O)NCCCCC1=CC2=CC(=O)C(C)(OC(=O)c3ccco3)C(=O)C2=CO1 (stereo not drawn)	.	.	2	-2	43*	.
Nc1nc(-c2cccc(F)c2)cs1	1	45*	2	2	-2	7
CC(C)(C)c1ccc(-n2ncc3c2CCCC3NC(=O)CCN2CCCCC2=O)cc1 (stereo not drawn)	26	2	-3	0	64*	9
COc1cccc(-n2c(CNc3ccc(F)cc3)nnc2SCC(N)=O)c1	2	26*	-4	3	3	2
N#C/C=C/N1CCC(Cc2ccccc2)CC1	8	1	0	3	3	-1
COc1ccc(-c2cnc(N)n2CC2CCCO2)cc1 (stereo not drawn)	-3	1	0	-1	5	3
Cc1ccc(S(=O)(=O)n2cc(CO)c3ccccc32)cc1	3	47*	.	.	.	6
COc1ccc(CN2C(=O)C(CC(C)C)Nc3ncnc(N4CCCCC4)c32)cc1 (stereo not drawn)	6	7	16*	3	-2	5
Cc1ccc(CSc2nnc(CNc3ccc(F)cc3)o2)cc1	6	26*	-6	5	9	2
O=C(NC(=S)NCC1COc2ccccc2O1)c1ccccc1 (stereo not drawn)	3	4	-4	0	2	8
CC(C)(CO)NC(=O)C12CC3CC(CC(Br)(C3)C1)C2	1	26*	1	4	-3	0
CC(C)N(C(=S)NCc1ccccc1)C(C)C	-1	0	-7	3	4	2
O=C(COC(=O)c1ccc([N+](=O)[O-])s1)Nc1ccc(F)cc1	52*	10	0	-1	12	34*
Cc1nnc2ccc(-c3ccc(NC(=O)Cc4cccs4)cc3)nn12	-3	1	2	0	27*	3
CS(=O)(=O)Nc1ccccc1C(=O)Nc1cc(Cl)cc(Cl)c1	9	16	1	4	28*	8
COc1ccc2c(-c3ccccc3)cc(SCC(=O)N(C)C)nc2c1	5	-1	2	3	33*	5
Brc1ccc(CSc2nnc3ccccn23)cc1	2	30*	0	0	0	2
O=S(=O)(c1ccc(Cl)cc1)N1CCC(n2cccc2)CC1	1	29*	-2	-1	4	2
Cc1ccc(C(=O)NCCn2c(N)c(C#N)c3nc4ccccc4nc32)cc1	6	6	-3	2	0	-3
SMILES	PAFAH2 inh	PAFAH1B2 inh	PP1 counter	PP5 inh	pPAFAH inh	PAFAH1B3 inh
Cc1cc(=O)oc2c3c(cc(OCC(=O)N[C@@H](C)C(=O)O)c12)OC(C)(C)CC3	6	-4	.	.	.	5
CN(C)S(=O)(=O)c1ccc(C(=O)NCc2nnc(SCC(=O)NCc3ccco3)o2)cc1	1	-2	-3	1	-4	6
Cc1ccc(C2=NS(=O)(=O)N(C)C(C(=O)NCc3ccco3)=C2)cc1	7	8	3	1	1	-1
O=C(c1ccccc1)N1N=C(c2ccccc2)CC1c1cccs1 (stereo not drawn)	1	4	5	3	8	11
COc1ccc(C2=CC3=C(Br)C(=O)C(C)(OC(=O)c4cccs4)C(=O)C3=CO2)cc1 (stereo not drawn)	10	9	7	2	28*	1
CSc1ccc(Cl)c(C(=O)N2CCN(CC(=O)N3CCCC3)CC2)c1	3	3	.	.	4	8
CC[n+]1c(/C=C(\C)SC)sc2ccccc21	5	0	2	2	5	-5
NS(=O)(=O)c1ccc2c(c1)C1C=CCC1C(C1CC=CCC1)N2 (stereo not drawn)	-3	24	11	3	28*	2
COc1cccc(Nc2ccc(C(=O)O)cc2N)c1	-2	3	1	-1	25*	6
Cc1cccc(C)c1NC(=O)CN(C)C(=O)c1ccc(NS(=O)(=O)c2ccc3[nH]c(=O)[nH]c3c2)cc1	2	4	-3	-1	3	11
Cc1ccc(SCCc2ccc(C)nc2)cc1	2	28*	3	3	0	12
C=CC[C@H](CC(=O)N(CCO)Cc1ccccc1)C(=O)N[C@H](COC(=O)[C@@H](CC=C)Cc1ccc(F)cc1)Cc1ccccc1	-1	57*	.	.	4	3
CCCCNC(=O)C(=O)N/N=C/c1ccc(C(=O)OC)cc1	-1	0	-4	0	1	7
COc1ccc2c(c1)c1ccc3c(c1n2C)C(=O)C=CC3=O	36*	45*	.	.	.	31*
CC(NS(=O)(=O)c1ccccc1Cl)C1CC2CCC1C2 (stereo not drawn)	-9	26*	-1	0	3	0
COc1ccc(Nc2nc3ccc(C)cn3c(=O)c2/C=N/O)cc1	-7	-7	0	0	-9	-7
CC(C)c1cc(C(C)C)c(S(=O)(=O)N2c3ccccc3[C@@]3(Br)C[C@H]4C(=O)N[C@@H](Cc5ccccc5)C(=O)N4[C@@H]23)c(C(C)C)c1	.	.	16*	4	6	.
CSCCC(NC(=O)c1ccccc1)C(=O)N1CCN(C(c2ccccc2)c2ccccc2)CC1 (stereo not drawn)	7	7	5	4	-9	-2
Cc1ccc(CSc2nc(N)cc(=O)[nH]2)cc1	-10	25*	6	1	2	-8
CCC(C)NS(=O)(=O)c1ccc(OCC(=O)N2CCCC2)cc1 (stereo not drawn)	3	-3	-9	-1	27*	2
CN(CC(=O)Nc1ccc(Cl)c(Cl)c1)C1CCCCC1	0	8	.	.	.	-7
C#CC[N+]1(CC#Cc2ccc(C#CC[N+]3(CC#C)CCOCC3)cc2)CCOCC1	-7	8	0	-3	-1	11

From PubChem BioAssay
